These results are taken from PubChem BioAssay (NCI).

The panel holds about 83,000 compounds, 20% with a hit somewhere; the sample as a whole holds those more often.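 The test compound was applied at a single concentration to cells in 96-well plates for 48 hours, and percent growth was recorded.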 Unmarked numbers belong to inactive results. Calls of active or inactive are those of the source. The calls were made as follows: active = growth percent below 10; inactive = the rest.

What all share (assay): NCI-60 one-dose screen, 48 h (100 = growth as untreated, 0 = no growth, -100 = all killed)
What all share (conditions): 10 µM unless noted

In experiment [1] the test system is NCI-H23 lung.
Experiment [2] concerns NCI-H226 lung.
Experiment [3] relates to NCI-H322M lung.
For experiment [4], the system named is HOP-62 NSCLC.
Experiment [5] relates to NCI-H460 lung.
The subject of experiment [6] is NCI-H522 lung.
The subject of experiment [7] is A549/ATCC NSCLC.
Experiment [8] relates to 786-0 renal.
For experiment [9], the system named is COLO 205 colon.

On to `Clc1ccc(C2=NN[C@H](c3cn(-c4ccccc4)nc3-c3ccccc3)C2)cc1`, for which the growth is 52% in experiment [1]; 55% in experiment [2]; 72.5% in experiment [3]; 16.1% in experiment [4]; 45.5% in [5]; 76.3% in experiment [6]. In addition, the growth was 46.5% in [7], 83.7% in [8] and 70.1% in [9].
Regarding `CC(C)[C@@H]1C=C2CC[C@H]3[C@](C)(CN)CCC[C@]3(C)[C@H]2CC1`, the growth in [1] was 95.4%; in experiment [2], 98.7%; in experiment [3], -6.11% (active); in experiment [4], 59.8%; in experiment [5] it was -69.7% (active); in experiment [6], 86.7%. Also, the growth is 95.5% in experiment [7], 78% in experiment [8] and -89.7% (active) in [9].
`CC(=O)c1ccc(N2C(=O)c3ccc(Oc4ccccc4)cc3C2=O)cc1`: the growth in [1] is 101%; in experiment [2], 98.8%; in experiment [3], 106%; in experiment [4] it was 99.9%; in experiment [5], 105%; in [6] it was 93.1%. Moreover, the growth in [7] is 109%; in experiment [8] it was 108%; in [9], 116%.
As for `COc1cc(Nc2ncccc2/C=C/C(=O)c2cc(OC)c(OC)c(OC)c2)cc(OC)c1OC`, the growth is 81.7% in experiment [1]; 82.9% in experiment [2]; 102% in experiment [3]; 92.7% in experiment [4]; 79.7% in [5]; 87.8% in experiment [6]. Moreover, the growth was 68.8% in [7], 91.7% in experiment [8] and 75.2% in [9].
As to `Cc1cc(N)cc(C)c1-c1c(Br)cc(N)cc1Br`, the growth is 50.9% in experiment [1]; 69.2% in experiment [2]; 18.8% in [3]; 25.1% in [4]; 17.4% in experiment [5]; -9.5% (active) in experiment [6]. Also, the growth in experiment [7] is 25.2%; in [8], 26.7%; in experiment [9] it was 11.9%.
For the molecule `CS(=O)(=O)c1ccc(C(=O)N/N=C/c2ccc3c(c2)OCO3)cc1`, the growth was 96.9% in experiment [1]; 91.1% in experiment [2]; 96.2% in [3]; 96.8% in [4]; 107% in experiment [5]; 86% in experiment [6]. Besides, the growth in [7] was 67.7%; in [8] it was 102%; in [9] it was 110%.
As for `NS(=O)(=O)c1ccc(CCn2c(SCC(=O)N/N=C/c3ccccc3O)nc3ccccc3c2=O)cc1`, the growth is 65.4% in [1]; 51.1% in experiment [2]; 77.5% in experiment [3]; 44.4% in experiment [4]; 23.1% in experiment [5]; 8.06% (active) in [6]. The growth in experiment [7] was 53.9%; in experiment [8] it was 41.7%; in experiment [9] it was 49.9%.
Regarding `CCN1C(=O)N(CC)C2C1NN=c1s/c(=C\c3ccco3)c(=O)n12` (stereo not given), the growth was 37.3% in [1]; 60% in experiment [2]; 42.5% in experiment [3]; 28.2% in [4]; 12.9% in experiment [5]; -9.98% (active) in [6]. The growth in [7] is 25%; in experiment [8], 25%; in [9], -19.8% (active).
`COc1cc(/C=C/c2cc(/C=C/c3ccc(O)c(OC)c3)n(C(=O)c3ccccc3Br)n2)ccc1O`: the growth in experiment [1] was 17.7%; in experiment [2] it was 38.5%; in [3], 39.5%; in experiment [4] it was 43.5%; in experiment [5] it was 9.15% (active); in experiment [6], 4.2% (active). Further, the growth in [7] was 41.7%; in experiment [8], 9.91% (active); in [9] it was 23.9%.
`Nc1c(C(=O)Nc2ccccc2)sc2nc3c(cc12)C(=O)CCC3`: the growth was 39.5% in experiment [1]; 68% in experiment [2]; 67.1% in experiment [3]; 39.9% in experiment [4]; 12.9% in experiment [5]; -33.8% (active) in [6]. For the same molecule, the growth was 19.7% in experiment [7], 36.2% in [8] and -18.4% (active) in [9].
For `CCSCC1CC(O)(c2ccccc2)C(c2ccccc2)C(c2ccc(F)cc2)O1` (stereo not given), the growth in experiment [1] is -6.5% (active); in experiment [2] it was -4.42% (active); in experiment [3] it was 3.59% (active); in [4], -13.3% (active); in experiment [5], -16.3% (active); in experiment [6] it was 10.6%. The growth in [7] was 3.27% (active); in experiment [8] it was -49.5% (active); in experiment [9], -70.2% (active).
Consider `O=C(Cc1ccc([N+](=O)[O-])cc1)Oc1ccccc1`, for which the growth in [1] is 109%; in experiment [2] it was 111%; in experiment [3], 103%; in experiment [4] it was 102%; in experiment [5], 114%; in [6] it was 97.2%. Further, the figures for the growth in experiment [7], in experiment [8] and in experiment [9] were 111%, 104% and 109%, respectively.
Consider `CCC(=O)OCc1ccc(OC)cc1`, for which the growth is 99% in experiment [1]; 101% in [2]; 110% in experiment [3]; 109% in experiment [4]; 111% in experiment [5]; 106% in experiment [6]. For the same molecule, the growth in experiment [7] was 107%; in [8], 101%; in experiment [9], 113%.
In the case of `C=C1C(=O)O[C@H]2[C@H]1CC/C(COC(=O)N[C@@H](Cc1c[nH]c3ccccc13)C(=O)OC)=C\CC[C@@]1(C)O[C@@H]21`, the growth is 68.5% in [1]; 58.4% in experiment [2]; 80.5% in [3]; 68.8% in experiment [4]; 40.5% in [5]; -71.1% (active) in experiment [6]. Moreover, the growth was 47.2% in experiment [7], -48.6% (active) in [8] and -69.2% (active) in [9].
With `CCN(CCC#N)c1ccccc1`, the growth in [1] is 106%; in experiment [2], 100%; in experiment [3] it was 106%; in experiment [4] it was 101%; in [5] it was 107%; in experiment [6], 109%. For the same molecule, the growth is 108% in experiment [7], 99.7% in [8] and 132% in [9].
